molecular target: Hexose transporter 1 (Plasmodium falciparum) (UniProt O97467); assay: ST_JUDE_LEISH: Cytotoxicity at 2uM final concentration against transgenic Leishmania Mexicana promastigotes LmPfHT that are glucose transport deficient and complemented with the Plasmodium falciparum hexose transporter. Activity is measured by DNA content using SYBR green in vitro; assay type: functional

In order of falling inhibition:
1. CCCCCCC(N)c1ccc(OCCCOc2ccc(C(N)CCCCCC)cc2)cc1 (stereo not drawn)  106%
2. CN(C)Cc1ccc(-c2ccc(NC(=O)c3ccc4c(=O)n(Cc5ccccc5)cnc4c3)cc2)cc1  94%
3. N#Cc1ccc(N[C@@H](CC2CCCCC2)C(=O)NCc2cc(F)c(F)cc2F)c2ccccc12  14.1%
4. COc1cc(-c2cnc(N)c(-c3nc4ccccc4[nH]3)c2)cc(OC)c1OC  9.19%
5. Cc1ccc(CNC(=O)c2cnc(N3CCN(c4ccncc4)CC3)c(Cl)c2)cc1  6.64%
6. C(=C(c1cccs1)c1cccs1)c1ccc(CNC2CCN(Cc3ccccc3)CC2)cc1  6.16%
7. Cc1ccc2nc(C)n(C3CCN(C(=O)C4(c5ccccc5)CC4)CC3)c2c1  6.02%
8. C=C1C(C(=O)OCC)=CN(CC)c2cc(O[C@@H]3CCN(C(=O)OC(C)(C)C)C3)ccc21  5.44%
9. O=C(/C=C/c1ccc(Cl)c(Cl)c1)NCCCCCN1CCCC(c2c[nH]c3ccccc23)C1 (stereo not drawn)  5.33%
10. COc1ccc2nccc([C@@H](O)CN3CCC(NCc4ccc5sc(=O)[nH]c5c4)CC3)c2c1  5.11%
11. Cc1ccc(CNC(=O)[C@H](Cc2ccccc2)Nc2cc(C)nc(NCc3ccccc3C)n2)cc1  5.01%
12. COc1ccc(CN2CCN(CCCCNC(=O)c3ccc(NC(=O)c4ccc(Cl)cc4)cc3)CC2)c(OC)c1  4.9%
13. CC(C)=CCc1c(-c2ccc(O)cc2O)oc2c3c(cc(O)c2c1=O)OC(C)(C)C=C3  4.6%
14. N#Cc1ccc2c(c1)CCN(CCC1CCC(NC(=O)/C=C/c3cnc4ccccc4c3)CC1)CC2 (stereo not drawn)  4.53%
15. O=C(NCCc1ccccc1)N(Cc1ccccc1-c1cccc(CNC2CCCC2)c1)C1CCN(Cc2ccccc2)CC1  4.49%
16. COc1ccccc1CN1CCC(NC(=O)c2ccc(-c3cccc(C(F)(F)F)c3)s2)CC1  4.38%
17. COc1ccc(C(=O)Nc2ccc(Cl)cc2C(=O)Nc2ccncc2)cc1  3.94%
18. CS(=O)(=O)NCCCNCc1cccc(-c2ccc(-c3nc4cc(C(F)(F)F)ccc4[nH]3)cc2)c1  3.88%
19. CCCCCNC(=N)N/N=C/c1c[nH]c2ccc(OC)cc12  3.63%
20. CS(=O)(=O)NCCCNCc1ccc(-c2cccc(-c3nc4cc(C(F)(F)F)ccc4[nH]3)c2)cc1  3.56%
21. CC(C)(C)c1ccc(CNC(=O)/C=C/c2ccc(-c3nc4cc(C(C)(C)C)ccc4[nH]3)cc2)cc1  3.4%
22. Cc1ccc(S(=O)(=O)n2nccc2-c2c(-c3ccc(Cl)cc3)noc2C)cc1  3.35%
23. CCCC(C)NC(=O)[C@H](Cc1ccccc1)NC(=O)c1ccc(O)c(-c2ccc(OC)cc2)c1 (stereo partly drawn)  3.09%
24. COc1cc2nc(NCCc3ccccc3)nc(NCc3nccs3)c2cc1OC  2.47%
25. CC1(C)NC(N)=NC(=N)N1OCc1cc(Cl)c(Cl)cc1CON1C(=N)N=C(N)NC1(C)C  2.37%
26. CCOc1cc(C)ccc1C1CCN(CCCCNC(=O)c2cnc(-c3ccc(C(F)(F)F)cc3)[nH]2)CC1  2.12%
27. CCN(CC)CCN(Cc1ccc(-c2ccc(C(F)(F)F)cc2)cc1)C(=O)Cn1c(CCc2cccc(F)c2F)nc(=O)c2cccnc21  2.07%
28. CCC(NC[C@@H](O)[C@H](Cc1ccccc1)NC(=O)c1cc(C2CCCC2)cc(N2CCCC2=O)c1)c1cccc(Cl)c1 (stereo partly drawn)  2.04%
29. CCCN(CCC)c1nn2c(=O)c(C(=O)N3CCN(Cc4ccccc4)CC3)cnc2s1  1.87%
30. CC(=O)Nc1ccc(CN(Cc2ccc(F)cc2)Cc2cccc(Oc3ccccc3)c2)cc1  1.73%
31. CC1(C)CCC(C)(C)c2c1ccc(C1CCN(CCCCNC(=O)c3ccc(-c4ccc(Cl)cc4)cc3)CC1)c2O  1.66%
32. COc1ccc2nccc([C@@H](O)CN3CCC(NCCOc4ccncc4)CC3)c2c1  1.23%
33. Cc1cccc2nc(-c3ccc(-c4ccc(NC(=O)NCc5ccc(F)cc5)cc4)cc3)[nH]c12  0.89%
34. O=c1cc(NCCCNCc2ccc(C(F)(F)F)cc2F)[nH]c2ccccc12  0.29%
35. COc1ccc2nccc([C@@H](O)CN3CCC(NC(=O)c4cccc(-c5cc(C)no5)c4)CC3)c2c1  0.14%
36. COc1ccc(C2C(C(=O)OC3CCCCC3)=C(C)NC3=C2C(=O)CCC3)cc1Br (stereo not drawn)  -0.1%
37. CC(C)CC(NC(=O)c1cc2ccccc2s1)C(=O)N1CCCCCC1c1ccc(C(C)(C)C)cc1 (stereo not drawn)  -0.83%
38. COCCN1CCN(Cc2ccc(-c3cccc(-c4nc5ccccc5[nH]4)c3)cc2)CC1  -1.3%
39. Nc1cc(C(F)(F)F)ccc1Cl  -2.13%

molecular target: Glucose transporter (Leishmania mexicana) (UniProt O61059); assay: ST_JUDE_LEISH: Cytotoxicity at 2uM final concentration against transgenic Leishmania Mexicana promastigotes LmGT2 that are glucose transport deficient and complemented with the L. Mexicana glucose transporter 2. Activity is measured by DNA content using SYBR green in vitro; assay type: functional

In order of rising inhibition:
1. COc1ccccc1CN1CCC(NC(=O)c2ccc(-c3cccc(C(F)(F)F)c3)s2)CC1  -4.28%
2. COCCN1CCN(Cc2ccc(-c3cccc(-c4nc5ccccc5[nH]4)c3)cc2)CC1  -2.88%
3. Nc1cc(C(F)(F)F)ccc1Cl  -2.26%
4. COc1ccc2nccc([C@@H](O)CN3CCC(NCCOc4ccncc4)CC3)c2c1  -0.87%
5. CC(C)CC(NC(=O)c1cc2ccccc2s1)C(=O)N1CCCCCC1c1ccc(C(C)(C)C)cc1 (stereo not drawn)  -0.81%
6. COc1ccc(C(=O)Nc2ccc(Cl)cc2C(=O)Nc2ccncc2)cc1  -0.77%
7. CCOc1cc(C)ccc1C1CCN(CCCCNC(=O)c2cnc(-c3ccc(C(F)(F)F)cc3)[nH]2)CC1  -0.53%
8. O=c1cc(NCCCNCc2ccc(C(F)(F)F)cc2F)[nH]c2ccccc12  -0.34%
9. CCCCCNC(=N)N/N=C/c1c[nH]c2ccc(OC)cc12  -0.13%
10. COc1cc2nc(NCCc3ccccc3)nc(NCc3nccs3)c2cc1OC  0.04%
11. COc1ccc2nccc([C@@H](O)CN3CCC(NC(=O)c4cccc(-c5cc(C)no5)c4)CC3)c2c1  0.08%
12. CC1(C)CCC(C)(C)c2c1ccc(C1CCN(CCCCNC(=O)c3ccc(-c4ccc(Cl)cc4)cc3)CC1)c2O  0.11%
13. CC1(C)NC(N)=NC(=N)N1OCc1cc(Cl)c(Cl)cc1CON1C(=N)N=C(N)NC1(C)C  0.54%
14. CC(=O)Nc1ccc(CN(Cc2ccc(F)cc2)Cc2cccc(Oc3ccccc3)c2)cc1  0.56%
15. Cc1cccc2nc(-c3ccc(-c4ccc(NC(=O)NCc5ccc(F)cc5)cc4)cc3)[nH]c12  0.63%
16. CS(=O)(=O)NCCCNCc1cccc(-c2ccc(-c3nc4cc(C(F)(F)F)ccc4[nH]3)cc2)c1  0.95%
17. COc1ccc2nccc([C@@H](O)CN3CCC(NCc4ccc5sc(=O)[nH]c5c4)CC3)c2c1  1.2%
18. COc1ccc(C2C(C(=O)OC3CCCCC3)=C(C)NC3=C2C(=O)CCC3)cc1Br (stereo not drawn)  1.36%
19. COc1cc(-c2cnc(N)c(-c3nc4ccccc4[nH]3)c2)cc(OC)c1OC  1.47%
20. CCN(CC)CCN(Cc1ccc(-c2ccc(C(F)(F)F)cc2)cc1)C(=O)Cn1c(CCc2cccc(F)c2F)nc(=O)c2cccnc21  1.66%
21. CCCN(CCC)c1nn2c(=O)c(C(=O)N3CCN(Cc4ccccc4)CC3)cnc2s1  2.14%
22. Cc1ccc(S(=O)(=O)n2nccc2-c2c(-c3ccc(Cl)cc3)noc2C)cc1  2.23%
23. Cc1ccc(CNC(=O)[C@H](Cc2ccccc2)Nc2cc(C)nc(NCc3ccccc3C)n2)cc1  2.6%
24. Cc1ccc(CNC(=O)c2cnc(N3CCN(c4ccncc4)CC3)c(Cl)c2)cc1  3.12%
25. N#Cc1ccc2c(c1)CCN(CCC1CCC(NC(=O)/C=C/c3cnc4ccccc4c3)CC1)CC2 (stereo not drawn)  3.67%
26. CCCC(C)NC(=O)[C@H](Cc1ccccc1)NC(=O)c1ccc(O)c(-c2ccc(OC)cc2)c1 (stereo partly drawn)  3.9%
27. CC(C)(C)c1ccc(CNC(=O)/C=C/c2ccc(-c3nc4cc(C(C)(C)C)ccc4[nH]3)cc2)cc1  4.02%
28. CCC(NC[C@@H](O)[C@H](Cc1ccccc1)NC(=O)c1cc(C2CCCC2)cc(N2CCCC2=O)c1)c1cccc(Cl)c1 (stereo partly drawn)  4.65%
29. Cc1ccc2nc(C)n(C3CCN(C(=O)C4(c5ccccc5)CC4)CC3)c2c1  5.27%
30. CS(=O)(=O)NCCCNCc1ccc(-c2cccc(-c3nc4cc(C(F)(F)F)ccc4[nH]3)c2)cc1  5.43%
31. O=C(/C=C/c1ccc(Cl)c(Cl)c1)NCCCCCN1CCCC(c2c[nH]c3ccccc23)C1 (stereo not drawn)  5.49%
32. C(=C(c1cccs1)c1cccs1)c1ccc(CNC2CCN(Cc3ccccc3)CC2)cc1  5.77%
33. COc1ccc(CN2CCN(CCCCNC(=O)c3ccc(NC(=O)c4ccc(Cl)cc4)cc3)CC2)c(OC)c1  6.03%
34. O=C(NCCc1ccccc1)N(Cc1ccccc1-c1cccc(CNC2CCCC2)c1)C1CCN(Cc2ccccc2)CC1  6.22%
35. CC(C)=CCc1c(-c2ccc(O)cc2O)oc2c3c(cc(O)c2c1=O)OC(C)(C)C=C3  6.57%
36. C=C1C(C(=O)OCC)=CN(CC)c2cc(O[C@@H]3CCN(C(=O)OC(C)(C)C)C3)ccc21  6.99%
37. N#Cc1ccc(N[C@@H](CC2CCCCC2)C(=O)NCc2cc(F)c(F)cc2F)c2ccccc12  12%
38. CN(C)Cc1ccc(-c2ccc(NC(=O)c3ccc4c(=O)n(Cc5ccccc5)cnc4c3)cc2)cc1  63.3%
39. CCCCCCC(N)c1ccc(OCCCOc2ccc(C(N)CCCCCC)cc2)cc1 (stereo not drawn)  109%

Source: ChEMBL document CHEMBL3433997, “St. Jude Leishmania screening dataset” (2016)
